The values below come from PubChem BioAssay (NCATS).

Unmarked numbers belong to inactive results. Activity calls are given as the source filed them. No rule for the calls is given here.

The target of assay [1] is Nuclear receptor subfamily 1 group I member 2 (Rattus norvegicus) (UniProt Q9R1A7). Briefly: qHTS assay for small molecule activators of the rat pregnane X receptor (rPXR) signaling pathway (AID 651751). Conditions: rPXR reporter cells, luciferase (One-Glo), 24 h.
Assay [2] in a line: qHTS assay for small molecule activators of the human pregnane X receptor (PXR) signaling pathway (AID 720659). The note with it: DPX-2 HepG2 CYP3A4-luciferase, 24 h; series mostly up to 92.3 µM. A general note: qHTS replaces the single test concentration by a dilution series.
Also: 0% is about no effect.

Chain of Nuclear receptor subfamily 1 group I member 2 (Rattus norvegicus) (Q9R1A7 whole entry, looked up): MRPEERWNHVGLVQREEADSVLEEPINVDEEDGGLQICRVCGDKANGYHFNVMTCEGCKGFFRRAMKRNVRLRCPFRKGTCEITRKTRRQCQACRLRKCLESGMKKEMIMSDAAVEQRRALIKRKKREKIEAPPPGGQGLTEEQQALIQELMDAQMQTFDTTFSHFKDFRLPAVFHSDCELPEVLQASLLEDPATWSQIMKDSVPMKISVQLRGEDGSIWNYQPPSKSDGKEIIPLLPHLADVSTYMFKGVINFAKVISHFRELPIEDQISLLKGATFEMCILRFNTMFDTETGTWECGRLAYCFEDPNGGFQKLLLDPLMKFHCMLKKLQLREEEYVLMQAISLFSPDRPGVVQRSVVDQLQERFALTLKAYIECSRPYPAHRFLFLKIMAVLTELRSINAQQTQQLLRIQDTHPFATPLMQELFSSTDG

As for `OC[C@@H](O)[C@@H](O)[C@H](O)[C@@H](O)CO`, the max response in assay [1] is 14.3%. For the same compound, the compound was called inactive in assay [2].

Turning to `Cc1cc(O)c2c(c1)C(=O)c1cccc(O)c1C2=O`, the max response in assay [1] was -1.64%. Also, in assay [2], the call was inactive.

For the compound `O=C1c2cccc(O)c2C(=O)c2c(O)cc(CO)cc21`, the max response in assay [1] was -0.0257%. In assay [2], the outcome was inactive.

For the compound `CC(C=CC1=C(C)CCCC1(C)C)=CC=CC(C)=CC(=O)Nc1ccc(O)cc1`, in assay [2], the outcome was inactive.
